Where “and” joins values, the source holds several entries; their conditions need not be identical. Identical values can stand only once. Results filed as inconclusive are left out. Entries that show only a call come without a potency. Where a structure was tested more than once in an assay, its records may differ in their call. Calls of active or inactive are those of the source. The call rests on the fitted dose curve; in most records, active means well fitted curve in the direction sought with a large enough effect in the repeat runs; inconclusive means weak or mixed curves; inactive means no such curve, though single readings can be large; an effect the other way counts as inactive or inconclusive.
Potency means the concentration at half of the fitted maximal effect.

A short description of one assay: qHTS RealTime-Glo MT Cell Viability Assay in HEK293 cells - 24 hour (AID 1224886). Further: nearly all actives have a fitted effect of over 50% in size. The settings on record: RealTime-Glo luminescence; series mostly up to 76.8 µM. The procedure, abridged:
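Viability tracked continuously by luminescence as live cells reduce a prosubstrate for NanoLuc; HEK293 cells preincubated 5 h, compound-treated at 37 C, and read at 0, 8, 16, 24, 32 and 40 h.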
(Quantitative high-throughput screening tests each substance at several concentrations.)
Take `CC(=O)C1(C)CC2=C(CCCC2(C)C)CC1C` (stereo not drawn): the Potency result was “inactive”.
Regarding `Nc1ccccc1N`, the Potency result was “inactive”.
For the compound `CCOCCOCCO`, the Potency result is “inactive”.
With `CN(C)C(=N)N=C(N)N`, the Potency entry is “inactive”.
The same measure, in the same setting: under `O=C(O)c1ccccc1Nc1cccc(C(F)(F)F)c1` stands “inactive”.
Take `O=C(c1ccccc1)c1ccccc1O`: the Potency result is “inactive”.
The same measure, in the same setting: under `CCCCc1oc2ccccc2c1C(=O)c1cc(I)c(OCCN(CC)CC)c(I)c1` stands 34.9 µM (active) and 23.9 µM (active); under `C=CC(C)(CCC=C(C)C)OC(C)=O` (stereo not drawn), “inactive”; under `CC(C)Oc1ccc2c(=O)c(-c3ccccc3)coc2c1`, 12 µM (active).
In the case of `CN(C)CCC=C1c2ccccc2CCc2ccccc21`, the Potency entry is “inactive”.
For the compound `O=C(Nc1ccc([N+](=O)[O-])cc1Cl)c1cc(Cl)ccc1O`, the Potency was 5.49 µM (active) and 1.04 µM (active).
With `S=C(NC1CCCCC1)NC1CCCCC1`, the Potency was 17 µM (active) and 21.9 µM (active).

Another assay can be described thus: qHTS RealTime-Glo MT Cell Viability Assay in HEK293 cells - 8 hour (AID 1224887). Further: nearly all actives have a fitted effect of over 50% in size. The note with it: RealTime-Glo luminescence; series mostly up to 76.8 µM. The procedure, abridged:
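HEK293 cells mixed with RealTime-Glo reagents (NanoLuc plus cell-permeant prosubstrate) at 600 cells/well, preincubated 5 h at 37 C/5% CO2, then given 23 nL compound in DMSO. Nonlytic luminescence from viable cells was read at 0, 8, 16, 24, 32 and 40 h.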
In the case of `Cn1cnc([N+](=O)[O-])c1Sc1ncnc2nc[nH]c12`, the Potency result was “inactive”.
For the compound `Cc1cccc(N(C)C(=S)Oc2ccc3ccccc3c2)c1`, the Potency entry was “inactive”.
On the same count and under the same terms, under `O=C=Nc1ccc(Cc2ccc(N=C=O)cc2)cc1` stands “inactive”; under `CC(C(=O)O)c1cccc(C(=O)c2ccccc2)c1` (stereo not drawn), “inactive”.
Regarding `CC(=O)C1(C)CC2=C(CCCC2(C)C)CC1C` (stereo not drawn), the Potency result was “inactive”.
In the case of `COC(C)COC(C)COC(C)CO` (stereo not drawn), the Potency entry is “inactive”.
Consider `Cc1ccc2c(n1)Oc1ccc(C(C)C(=O)OCC(=O)N(C)C)cc1C2` (stereo not drawn), for which the Potency result was “inactive”.
Take `O=C(Nc1ccc(Cl)cc1)Nc1ccc(Cl)c(Cl)c1`: the Potency result was “inactive”.
The same measure, in the same setting: the entry for `O=C(c1ccccc1)c1ccccc1O` is “inactive”; for `CCCCC(CC)COC(=O)c1ccc(N(C)C)cc1` (stereo not drawn) it is “inactive”; for `COc1ccccc1/C=C/C=O` it is “inactive”.
The same measure, in the same setting: under `CC(=O)c1ccccn1` stands “inactive”; under `Oc1ccc(O)cc1`, “inactive”; under `OC[C@H]1O[C@@H]2O[C@H]3[C@H](O)[C@@H](O)[C@@H](O[C@H]4[C@H](O)[C@@H](O)[C@@H](O[C@H]5[C@H](O)[C@@H](O)[C@@H](O[C@H]6[C@H](O)[C@@H](O)[C@@H](O[C@H]7[C@H](O)[C@@H](O)[C@@H](O[C@H]8[C@H](O)[C@@H](O)[C@@H](O[C@H]1[C@H](O)[C@H]2O)O[C@@H]8CO)O[C@@H]7CO)O[C@@H]6CO)O[C@@H]5CO)O[C@@H]4CO)O[C@@H]3CO`, “inactive”.
Still for that read-out and setting: under `O=C(Nc1ccc([N+](=O)[O-])cc1Cl)c1cc(Cl)ccc1O` stands “inactive”; under `Brc1cc(Oc2cc(Br)c(Br)c(Br)c2Br)c(Br)c(Br)c1Br`, “inactive”.
`CCC(C)c1ccccc1O` (stereo not drawn): the Potency result was “inactive”.
Still for that read-out and setting: the entry for `CCCCOCCOCCO` is “inactive”; for `O=C(COc1ccc(Cl)cc1)N1CCN(Cc2ccc3c(c2)OCO3)CC1` it is 38.9 µM (active) and inactive; for `O=C(c1ccc(OCCN2CCCCC2)cc1)c1c(-c2ccc(O)cc2)sc2cc(O)ccc12` it is 21.9 µM (active).

The next assay can be described thus: A CellTox Green Cytotoxicity Assay to monitor cytotoxicity in HEK293 cells - 16 hour (AID 1224888). Further: nearly all actives have a fitted effect of over 35% in size. The note with it: CellTox Green fluorescence; series mostly up to 76.8 µM. The method in brief: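 HEK293 cells premixed with CellTox Green dye were seeded at 600 cells/well and left 5 h at 37 C/5% CO2 before pin transfer of 23 nL compound in DMSO. Fluorescence from dye bound to dead-cell DNA was read during 40 h treatment.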
On to `CCC(C)OC(=O)c1ccc(O)cc1` (stereo not drawn), for which the Potency result is “inactive”.
With `C/C=C/C(=O)O`, the Potency entry was “inactive”.
The same measure, in the same setting: under `Cn1cnc([N+](=O)[O-])c1Sc1ncnc2nc[nH]c12` stands “inactive”; under `Cc1cccc(N(C)C(=S)Oc2ccc3ccccc3c2)c1`, “inactive”; under `O=C=Nc1ccc(Cc2ccc(N=C=O)cc2)cc1`, “inactive”.
With `O=CCc1ccccc1`, the Potency result was “inactive”.
The same measure, in the same setting: the entry for `CC(C(=O)O)c1cccc(C(=O)c2ccccc2)c1` (stereo not drawn) is “inactive”; for `CC(=O)C1(C)CC2=C(CCCC2(C)C)CC1C` (stereo not drawn) it is “inactive”.
As to `c1cc(N(CC2CO2)CC2CO2)ccc1OCC1CO1` (stereo not drawn), the Potency entry was “inactive”.
Regarding `Nc1ccccc1N`, the Potency is 50.1 µM (active).
Take `CCOCCOCCO`: the Potency result is “inactive”.
The same measure, in the same setting: under `CN(C)C(=N)N=C(N)N` stands “inactive”; under `COC(C)COC(C)COC(C)CO` (stereo not drawn), “inactive”.
Still for that read-out and setting: under `O=C1c2cccc(O)c2C(=O)c2c(O)cccc21` stands “inactive”.
On the same count and under the same terms, the entry for `O=C(O)c1ccccc1Nc1cccc(C(F)(F)F)c1` is “inactive”; for `Cc1ccc2c(n1)Oc1ccc(C(C)C(=O)OCC(=O)N(C)C)cc1C2` (stereo not drawn) it is “inactive”.
For `O=C(Nc1ccc(Cl)cc1)Nc1ccc(Cl)c(Cl)c1`, the Potency entry is “inactive”.
The same measure, in the same setting: the entry for `C#C[C@]1(O)CC[C@H]2[C@@H]3CCc4cc(OC)ccc4[C@H]3CC[C@@]21C` is “inactive”.
Regarding `O=C(c1ccccc1)c1ccccc1O`, the Potency result is “inactive”.
Regarding `C#C[C@]1(O)CC[C@H]2[C@@H]3CCC4=Cc5oncc5C[C@]4(C)[C@H]3CC[C@@]21C`, the Potency entry is “inactive”.
On the same count and under the same terms, the entry for `CCCCC(CC)COC(=O)c1ccc(N(C)C)cc1` (stereo not drawn) is “inactive”; for `C=CC(C)(CCC=C(C)C)OC(C)=O` (stereo not drawn) it is “inactive”.
For the compound `COc1ccccc1/C=C/C=O`, the Potency entry was “inactive”.
Regarding `CC(=O)c1ccccn1`, the Potency result was “inactive”.
Same read-out and setting: the entry for `CC(=O)Oc1ccccc1C(=O)Nc1ncc([N+](=O)[O-])s1` is “inactive”; for `CC(C)Oc1ccc2c(=O)c(-c3ccccc3)coc2c1` it is “inactive”.
Still for that read-out and setting: the entry for `Oc1ccc(O)cc1` is “inactive”.
For `OC[C@H]1O[C@@H]2O[C@H]3[C@H](O)[C@@H](O)[C@@H](O[C@H]4[C@H](O)[C@@H](O)[C@@H](O[C@H]5[C@H](O)[C@@H](O)[C@@H](O[C@H]6[C@H](O)[C@@H](O)[C@@H](O[C@H]7[C@H](O)[C@@H](O)[C@@H](O[C@H]8[C@H](O)[C@@H](O)[C@@H](O[C@H]1[C@H](O)[C@H]2O)O[C@@H]8CO)O[C@@H]7CO)O[C@@H]6CO)O[C@@H]5CO)O[C@@H]4CO)O[C@@H]3CO`, the Potency result was “inactive”.
On the same count and under the same terms, the entry for `CN(C)CCC=C1c2ccccc2CCc2ccccc21` is “inactive”; for `O=C(Nc1ccc([N+](=O)[O-])cc1Cl)c1cc(Cl)ccc1O` it is “inactive”.
On the same count and under the same terms, the entry for `Brc1cc(Oc2cc(Br)c(Br)c(Br)c2Br)c(Br)c(Br)c1Br` is “inactive”.
Turning to `S=C(NC1CCCCC1)NC1CCCCC1`, the Potency result is “inactive”.
Same read-out and setting: the entry for `CCCCOCCOCCO` is “inactive”; for `O=C(COc1ccc(Cl)cc1)N1CCN(Cc2ccc3c(c2)OCO3)CC1` it is “inactive”.
As to `CC(C)OC(=O)C(C)(C)Oc1ccc(C(=O)c2ccc(Cl)cc2)cc1`, the Potency entry is “inactive”.
Turning to `O=C(/C=C/C=C/c1ccc2c(c1)OCO2)N1CCCCC1`, the Potency result was “inactive”.

The values are drawn from PubChem BioAssay (Tox21).
